Test results from PubChem BioAssay AID1259417 (TB Discovery Research, Infectious Disease Research Institute, 2018).
Hit rate of the full screen: of about 1,100 compounds, about 760 (69%) were called active. The rule behind the calls is not given here. The set was probably picked from earlier hits. This is one part of the list.

Test: M. tuberculosis growth inhibition, HTS (AID 1259417);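 note: bacteria grown with compound for 5 days at 37 °C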
Details: stronger effect = higher value, concentration not given here
[1] = M. tuberculosis DsRed fluorescence growth inhibition
[2] = M. tuberculosis growth inhibition

Row | Structure (SMILES) | inhibition [1] | inhibition [2]
1 | Cc1ccc(-c2csc3ncn(C(C)C(=O)OC4CCCCC4)c(=O)c23)cc1C (centres undefined) | -0.545% (inactive) | -11%
2 | Cc1ccc(C(=O)Nc2ccc([N+](=O)[O-])cc2)s1 | 98.3% (active) | 94.8%
3 | COC(=O)COc1ccc(NC(=O)c2ccc(-c3ccccc3)cc2)cc1 | 99.4% (active) | 100%
4 | CCOC(=O)CSc1nc2c(c(-c3ccc(C)o3)c1C#N)CCCC2 | 21.7% (inactive) | 28.1%
5 | O=C(c1cccs1)N(CCCn1ccnc1)c1nc2c(F)cc(F)cc2s1 | 73.3% (active) | 81.6%
6 | Oc1ccc(CNc2ccccc2O)cc1 | 98.3% (active) | 97.3%
7 | O=C(Nc1ccn(Cc2ccc(Cl)cc2)n1)c1ccc2c(c1)OCO2 | 100% (active) | 99.3%
8 | Cc1cc(C)n(C(=O)c2ccc([N+](=O)[O-])cc2[N+](=O)[O-])n1 | 0.918% (inactive) | -7.93%
9 | O=C(Nc1cccc(Cl)c1)c1cc(Br)ccc1Cl | 76.3% (active) | 46.1%
10 | Cc1cc(OCCCCn2ccnc2)cc(C(C)C)c1 | 100% (active) | 100%
11 | O=C(CCNc1ccc(-c2ccccc2)cc1)c1ccco1 | 34.2% (active) | 84.3%
12 | COC(=O)C(CC(C)C)NC(=O)/C=C/c1ccccc1Cl (centres undefined) | 11.6% (inactive) | 28.6%
13 | O=C(CSc1nnc(Cc2ccccc2)o1)NCCc1ccccc1 | 63.5% (active) | 42%
14 | CCOC(=O)c1cc(-c2csc(-c3ccc(C(F)(F)F)cc3)n2)on1 | 63.4% (active) | 83.4%
15 | CCOC(=O)COc1ccc(S(=O)(=O)N2CCC(C)CC2)cc1 | 72.7% (active) | 91.2%
16 | CC1CCC(C(C)C)C(OC(=O)Cn2c(-c3ccc(F)cc3)[n+](C)c3ccccc32)C1 (centres undefined) | 94.3% (active) | 97.5%
17 | CC1(C)CC(=O)C2=C(C1)OC(N)=C([N+](=O)[O-])C2c1ccc(C#N)s1 (centres undefined) | 10.4% (active) | 32.4%
18 | Cc1ccc(-c2nnc(NC(=O)c3cc4ccccc4oc3=O)o2)c(C)c1 | 80.8% (active) | 88.6%
19 | c1ccc(COc2ccccc2CNC23CC4CC(CC(C4)C2)C3)cc1 | 22.3% (inactive) | 3.79%
20 | CC(Sc1nnc(N)s1)C(=O)Nc1nc2c(s1)CCCC2 (centres undefined) | 18.7% (inactive) | 26%
21 | CCCCOc1cccc(C(=O)Nc2nnc(-c3ccc(C)cc3C)o2)c1 | 92.2% (active) | 77.5%
22 | Cc1ccnc(NC(=O)COc2ccc([N+](=O)[O-])cc2)c1 | -0.546% (inactive) | 11.9%

Row | Structure (SMILES) | inhibition [1] | inhibition [2]
23 | Cc1cccc(C(=O)Nc2nnc(C3=COCCO3)o2)c1 | 8.04% (inactive) | 3.45%
24 | Cc1cccc(OCC(O)CN2CCN(C(c3ccccc3)c3ccccc3)CC2)c1C (centres undefined) | -6.14% (inactive) | -29.9%
25 | CCCCOC(=O)CSc1nc(N)c(C#N)c(-c2ccc(OC)cc2)c1C#N | 4.48% (active) | 30.9%
26 | Cc1ccc(Nc2ccccc2N)cc1 | 99.5% (active) | 99.1%
27 | COC(=O)COc1ccc(NC(=O)c2ccccc2Br)cc1 | 76.3% (active) | 91.1%
28 | Cc1ccc(C)c(-c2nnc(NC(=O)C(C)(C)C)o2)c1 | 84.1% (active) | 83.8%
29 | COc1ccc(-c2nsc(SCC(=O)NCC3CCCO3)n2)cc1 (centres undefined) | 95.7% (active) | 76.1%
30 | CC1CC(C)CN(C(=O)COC(=O)c2cc3ccccc3cc2O)C1 (centres undefined) | 36.3% (active) | 90.7%
31 | COc1cccc(-c2csc(N3CCN(C(=O)NC45CC6CC(CC(C6)C4)C5)CC3)n2)c1 | 3.33% (inactive) | -30.6%
32 | O=C(OCn1nnc2ccccc2c1=O)c1ccco1 | 20.6% (active) | 47%
33 | CCC1CCCCN1C(=S)NC(=O)c1ccc(F)cc1 (centres undefined) | 7.93% (inactive) | 0.813%
34 | CC1CCCN(CCC(=O)c2ccc(Br)cc2)C1 (centres undefined) | 72.2% (active) | 84.5%
35 | COc1ccccc1C1=Nc2cccc3cccc(c23)N1 | 45.9% (active) | 45.8%
36 | CCCn1c(CNc2ccccc2O)nc2ccccc21 | 99.4% (active) | 100%
37 | CC1=CC(C)(C)Nc2ccc(OC(=O)c3cccs3)cc21 | 49.6% (active) | 74.6%
38 | Cc1cc(Nc2ccc(Cl)cc2)nc(NCc2ccccc2)n1 | 87.7% (active) | 79.9%
39 | O=C(NC(=S)N1CCCC1)c1ccc(-c2ccccc2)cc1 | 44.2% (active) | 47%
40 | O=C(Oc1cccc2cccnc12)c1ccc(Cl)c(S(=O)(=O)N2CCOCC2)c1 | 100% (active) | 101%
41 | O=C1NC(=NN=Cc2ccccc2O)SC1Cc1ccc(F)cc1 (centres undefined) | 99.2% (active) | 98.8%
42 | COc1ccc(NC(=O)c2ccc(C#CC(C)(C)O)s2)cc1 | 58.8% (active) | 31.9%
43 | COC(=O)c1ccc(NC(=O)CSc2nc(-c3cccc(C)c3)ns2)cc1 | 15.3% (active) | 38.3%
44 | Cc1cc(NC(=O)CSc2nnnn2-c2ccccc2C)no1 | 56.3% (active) | 88.3%

Row | Structure (SMILES) | inhibition [1] | inhibition [2]
45 | O=C(CSc1ccc(Cl)cc1)Nc1ccc(Cl)c(C(F)(F)F)c1 | 0.0104% (inactive) | -15.8%
46 | CN(C)c1ccc(NC(=O)c2ccncc2)cc1 | 98% (active) | 100%
47 | CCOC(=O)COc1ccc2c(c1)c(C(=O)OCC)c(C)n2CC | 51.2% (active) | 69.6%
48 | CC(Oc1ccc(C(=O)NCCc2ccccc2)cc1)C(=O)OCc1ccccc1 (centres undefined) | 36.1% (active) | 55.5%
49 | c1ccc(Nc2nc(-c3ccccn3)cs2)cc1 | 88.2% (active) | 91.8%
50 | Cc1cccc2sc(N(CCCn3ccnc3)C(=O)c3ccco3)nc12 | 98.6% (active) | 99.8%
51 | CN(C)c1ccc(Nc2ncnc3ccc(Br)cc23)cc1 | 100% (active) | 99.4%
52 | C=CCn1c(-c2cccs2)nc2ccccc21 | 97.1% (active) | 100%
53 | N#Cc1ccccc1NC(=O)CSc1nc2cc3ccccc3cc2[nH]1 | 2.65% (inactive) | 10.4%
54 | COc1ccc(-c2cc(C(=O)NN=CC=Cc3ccccc3OC)[nH]n2)cc1 | 9.99% (active) | 65%
55 | CC(C)(C)c1ccc(C(=O)Nc2nccs2)cc1Br | 17.6% (inactive) | -5.32%
56 | Cc1ccc(-c2nnc(NC(=O)c3ccc([N+](=O)[O-])s3)o2)c(C)c1 | 41.9% (active) | 72.9%
57 | O=C(c1ccco1)N(CCCn1ccnc1)c1nc2ccc(Br)cc2s1 | 98.9% (active) | 98.4%
58 | Fc1cccc2sc(Nc3nc(-c4ccccn4)cs3)nc12 | 99.5% (active) | 101%
59 | Cc1ccc(-c2nnc(NC(=O)c3ccc(Br)s3)o2)c(C)c1 | 83.8% (active) | 75.7%
60 | C=CCSc1nnc(-c2ccc([N+](=O)[O-])cc2)o1 | 99.2% (active) | 99.1%
61 | O=c1cnnc(NN=Cc2cc(Br)ccc2O)[nH]1 | 100% (active) | 98.8%
62 | COC(=O)c1sc(NC(=O)c2c(F)c(F)c(F)c(F)c2F)c(C(N)=O)c1C | 98.6% (active) | 96.9%
63 | O=C(Nc1nnc(-c2cccs2)o1)c1ccco1 | -2.8% (inactive) | -18.4%
64 | COc1ccc(-n2c(C)nc3sc4c(c3c2=O)CCCC4)cc1 | -4.71% (inactive) | -14.1%
65 | CSc1ccc(C(=O)C2CCCN(Cc3cc4ccccc4[nH]3)C2)cc1 (centres undefined) | 4.22% (inactive) | -24.7%
66 | Cc1ccccc1Nc1nc(-c2ccccn2)cs1 | 87.2% (active) | 92.7%

Row | Structure (SMILES) | inhibition [1] | inhibition [2]
67 | Cc1ccc(C(=O)Nc2ccc([N+](=O)[O-])cc2C)cc1I | 97.4% (active) | 83.2%
68 | CCOC(=O)c1c(CSc2ccccc2)n(-c2ccccc2)c2ccc(O)c(CN(C)C)c12 | 92.7% (active) | 91.9%
69 | COc1ccc(-c2c(C)[nH]n3c(=O)c(Cc4ccccc4)c(C)nc23)cc1 | 96.2% (active) | 81.3%
70 | CN(C)c1ccc(CNC23CC4CC(CC(C4)C2)C3)cc1 | 98.9% (active) | 95.5%
71 | CCOC(=O)CSc1nnc2c3sc4nc(N5CCOCC5)c5c(c4c3ncn12)CC(C)(C)OC5 | 53.1% (active) | 74.9%
72 | COc1cc(Br)cc2cc(C(=O)Nc3cccc(C(F)(F)F)c3)c(=O)oc12 | 10.9% (inactive) | 29.4%
73 | c1ccc(CCNc2nc(-c3ccccn3)cs2)cc1 | 87.2% (active) | 86.6%
74 | CCOC(=O)c1cnc(-n2nc(C)cc2C)nc1NCCc1ccccc1 | 101% (active) | 101%
75 | CCOc1cc2c3c(c1)C1(C(=O)N3C(C)(C)C=C2C)C(C#N)=C(N)Oc2cc(O)ccc21 (centres undefined) | 10.6% (inactive) | -4.41%
76 | O=C(NNc1nc2c(F)cc(F)cc2s1)c1coc2ccccc2c1=O | -0.752% (inactive) | -17.4%
77 | CCc1ccc(/C=C/C(=O)C2C(=O)c3ccccc3C2=O)cc1 | 100% (active) | 99.5%
78 | CCn1c(COc2cccc3ccccc23)nnc1SCC(=O)OC1CCCCC1 | 42.4% (active) | 80.7%
79 | Cc1cc(OCc2nnc(SCC(=O)OC3CCCCC3)o2)ccc1Cl | 94% (active) | 94.6%
80 | O=C(C=Cc1cccs1)N(CCCn1ccnc1)c1nc2ccccc2s1 | 98.3% (active) | 99.1%
81 | O=C(NC1CCCCC1)N1CCN(Cc2ccc3c(c2)OCO3)CC1 | 99.4% (active) | 100%
82 | O=C(OCC(=O)N1CCCCC1)c1cc2ccccc2cc1O | 47.8% (active) | 88.2%
83 | O=C1c2ccccc2C(=O)N1CCCCN(C(=O)c1cc([N+](=O)[O-])cc([N+](=O)[O-])c1)c1ccc(Cl)cc1 | 97.2% (active) | 92.5%
84 | O=C1NN=C2C1=NC1(CCCCC1)Cc1ccccc12 | 99.4% (active) | 99%
85 | CCCCC(=O)Nc1nnc(-c2ccc3c(c2)CCCC3)o1 | 25.2% (active) | 57.9%
86 | O=C(Nc1ccccc1Br)c1ccc([N+](=O)[O-])o1 | 64% (active) | 42.2%
87 | CC(=O)N1CCN(c2cc3c(cc2F)c(=O)c(C(=O)O)cn3C2CC2)CC1 | 97.5% (active) | 97.7%
